Cycloheximide cs = Cycloheximide Counterscreen for Small Molecule Inhibitors of Shiga Toxin; cell reporter, cycloheximide protein synthesis inhibition counterscreen; max response, %; 300,000 tested, 12% active; AID 2314, 2010; in the data active = max response mostly above about 13%, no sharp cut-off; inactive = mostly below about 14%; also: read at 38.3 µM for the half of the compounds with a filed dose
Shiga inhibitor = A qHTS for Small Molecule Inhibitors of Shiga Toxin. inhibition, % at 38.7 µM. 290,000 tested, 9.2% active. Vero cells, Shiga toxin protein synthesis inhibition reporter; in the data active = inhibition mostly above about 28%, no sharp cut-off; inactive = mostly below about 43%
Marburg entry inh = qHTS for inhibitors of binding or entry into cells for Marburg Virus; Marburg virus pseudotyped entry inhibition, cell reporter; AID 540276, 2011; 300,000 tested, 1.8% active; Potency, µM (doses to about 37.8 µM), usual class: inhibitors; calls by dose curve; tested in HEK293 cells
Lassa entry inh = qHTS for Inhibitors of binding or entry into cells for Lassa Virus; Potency, µM (titrated, usually from 37.9 µM), hits mostly inhibitors; AID 540256, 2011; Lassa virus pseudotype entry inhibition, cell reporter; 300,000 tested, 1.2% active; calls by dose curve; tested in HEK293 cells; also: nearly all actives have a fitted effect of over 50% in size
Of the large screens only hits and unclear results are named; the others gave an inactive call. An excerpt weighted towards active compounds, which were near 12% of everything screened.

COc1cccc(-c2nnc(SCc3nc4ccccc4s3)n2C)c1	Cycloheximide cs 24, Marburg entry inh inconclusive
Cc1cccc(NC(=O)COc2ccccc2)c1	Cycloheximide cs 33.4, Shiga inhibitor 128.9, Marburg entry inh inconclusive
O=C(N/N=C/c1ccccn1)C(O)c1ccccc1 (stereo unspecified)	none (no result: Marburg entry inh, Lassa entry inh)
Cc1cccc(/C(N)=N/OC(=O)c2ccco2)c1	Cycloheximide cs 26.4, Shiga inhibitor 71.5, Marburg entry inh inconclusive, Lassa entry inh inconclusive
Cc1cc(C)c(NC(=O)NC(=O)c2ccc(F)cc2)c(C)n1	Cycloheximide cs 28, Shiga inhibitor 34, Marburg entry inh inconclusive
COc1ccc(C(CNC(=O)CSc2ccccc2C)N(C)C)cc1 (stereo unspecified)	none
Cc1ccc(C)c(OCc2cc(C(=O)NC3CCN(Cc4ccccc4)CC3)no2)c1	Cycloheximide cs 29 (no result: Marburg entry inh, Lassa entry inh)
CC(NC(=O)Cc1cccc(C(F)(F)F)c1)c1ccc(F)cc1 (stereo unspecified)	none (no result: Lassa entry inh)
Cc1ccc(NC(=O)c2cc3ccccn3n2)cc1F	none (no result: Cycloheximide cs, Shiga inhibitor, Marburg entry inh)
C=C(C)C(=O)C=CC=Cc1ccccc1	Lassa entry inh inconclusive (no result: Cycloheximide cs, Shiga inhibitor)
Cc1nnc(SCc2ccccc2F)n1NCc1cccs1	Cycloheximide cs 24
O=C(N/N=C/c1cnc(N2CCOCC2)s1)c1ccccc1	Cycloheximide cs 20, Marburg entry inh inconclusive
O=C(N/N=C/c1ccncc1)c1ccccn1	Cycloheximide cs 35, Shiga inhibitor 72 (no result: Marburg entry inh, Lassa entry inh)
CCN(CC)C(=O)CSc1nc2ccccc2c(=O)[nH]1	Cycloheximide cs 9.0
O=C(Nc1cccc(OC(F)(F)F)c1)c1ccc(Br)o1	Cycloheximide cs 40
CCCn1c(NC(=O)c2ccccc2Br)nc2ccccc21	Cycloheximide cs 17.9, Marburg entry inh inconclusive, Lassa entry inh inconclusive
NCc1cccc(-n2cccn2)c1	none
COc1ccc(C2CC2/C(=N/O)c2ccccc2)cc1 (stereo unspecified)	Cycloheximide cs 31.2, Lassa entry inh inconclusive
COc1ccc(-c2nc(C)sc2CC(=O)O)cc1OC	none
CCOC(=O)c1cnc(N2CC2)nc1N	Marburg entry inh 10µM, Lassa entry inh inconclusive (no result: Cycloheximide cs, Shiga inhibitor)
Cc1ccc(NS(=O)(=O)c2cc([N+](=O)[O-])ccc2NNC(=S)Nc2cc(C)ccc2C)c(C)c1	Marburg entry inh inconclusive, Lassa entry inh 14µM
COc1ccc(-c2cc(C(=O)Nc3ccccc3SC)no2)cc1OC	Marburg entry inh inconclusive
CN(C)c1ccc(/C=C2/SC(=O)N(CCN=C3NS(=O)(=O)c4ccccc43)C2=O)cc1	Cycloheximide cs 28.9, Shiga inhibitor 63.0
CCC1CCCCN1C(=S)NC1CCCCC1 (stereo unspecified)	none
Cc1nc(N)sc1-c1csc(N(C)c2ccc(O)cc2)n1	Cycloheximide cs 23, Shiga inhibitor 66, Marburg entry inh inconclusive
O=C(CSc1nnc(NC(=O)c2ccc(F)cc2)s1)NCc1ccco1	Cycloheximide cs 29, Shiga inhibitor 45, Marburg entry inh inconclusive, Lassa entry inh inconclusive
c1csc(CSc2nnc3sc4ccccc4n23)c1	Cycloheximide cs 32, Shiga inhibitor 106, Marburg entry inh inconclusive
O=C(CSC1c2ccccc2-c2ccccc21)N/N=C/c1ccc(C(=O)O)cc1	none
COc1ccc(NC(=S)NCCc2ccc(Cl)cc2)c(OC)c1	none
COc1ccc(N2CCN(C(CNC(=O)C(=O)NCc3cccs3)c3ccco3)CC2)cc1 (stereo unspecified)	none (no result: Marburg entry inh, Lassa entry inh)
O=C(CCN=C1NS(=O)(=O)c2ccccc21)OCc1nnc(-c2ccc([N+](=O)[O-])cc2)o1	Marburg entry inh inconclusive (no result: Cycloheximide cs, Shiga inhibitor)
O/N=C(\c1ccccn1)C1CC1c1ccccc1 (stereo unspecified)	Lassa entry inh inconclusive
S=C(N/N=C/c1ccc(Cl)cc1)N1CCOCC1	Cycloheximide cs 41.0, Shiga inhibitor 97.4
c1ccc(Cc2nnc(-c3ccccc3)o2)cc1	Marburg entry inh inconclusive
Cc1ccc(S(=O)(=O)Nc2cc(C(=O)NCCN(C)C)ccc2N2CCCC2)cc1	none (no result: Marburg entry inh, Lassa entry inh)
CCCSCCCNC(=O)c1ccc2nc(Cc3ccccc3)oc2c1	none (no result: Cycloheximide cs, Shiga inhibitor, Marburg entry inh)
CCCN1C=CC(=CC=C(C#N)C#N)C=C1	none
O=C(c1cc2cc(Cl)ccc2[nH]1)N1CCN(c2ccccn2)CC1	none (no result: Shiga inhibitor)
COc1cc(NC(=O)c2cc(-c3ccco3)on2)c(OC)cc1Cl	none
Cc1ccc2oc(Nc3nc(C)c(C)c(C)n3)nc2c1	Cycloheximide cs 37, Shiga inhibitor 88 (no result: Marburg entry inh, Lassa entry inh)
CCCCn1c(SCC(=O)N2c3ccccc3Sc3ccccc32)nc2c1c(=O)n(C)c(=O)n2C	Marburg entry inh 11µM, Lassa entry inh inconclusive
Cc1ccc(-c2nnc(SCC(=O)NC3CC3)n2N)cc1	none (no result: Marburg entry inh, Lassa entry inh)
CCN(CC)C(=O)COc1ccc(C=O)cc1OC	none
CCc1ccc(C(=O)/C=C/c2cnn(C)c2C)s1	Cycloheximide cs 23.0, Shiga inhibitor 33.7
CC1(C)CC2CC(C)(CN2S(=O)(=O)c2ccc(C(=O)Nc3ccc(S(=O)(=O)N4CCOCC4)cc3)cc2)C1 (stereo unspecified)	Marburg entry inh 2.8µM, Lassa entry inh 3.5µM
COC(=O)[C@@H]1CCCN1C(=O)CCc1nnc(CCC2CCCCC2)o1	Cycloheximide cs 33.5, Shiga inhibitor 73.7, Marburg entry inh inconclusive, Lassa entry inh inconclusive
O=C(Nc1ccc(NC(=O)c2ccc([N+](=O)[O-])o2)cc1Cl)c1ccco1	none
C/C(=N\OCC(=O)Nc1ccc(F)c(F)c1F)c1cc2ccccc2o1	none
CCOC(=O)C1(Cc2cccc(Cl)c2)CCCN(C(=O)CCN2CCCC2=O)C1 (stereo unspecified)	Cycloheximide cs 25 (no result: Marburg entry inh, Lassa entry inh)
CC(C)NC(=S)N/N=C/c1ccccc1[N+](=O)[O-]	Cycloheximide cs 22
Cc1ccccc1Nc1cc(C)c2c(O)cccc2n1	Cycloheximide cs 23.0, Marburg entry inh inconclusive
CCNC(=O)CSc1nnc(-c2cc(-c3ccc(Cl)cc3)nc3ccccc23)o1	Marburg entry inh inconclusive
Cc1cc(=O)[nH]c(SCc2nc3ccc([N+](=O)[O-])cc3[nH]2)n1	none
CCOC(=O)c1cnn(-c2ccccc2)c1-n1cccc1C(=O)C(=O)Nc1ccc(F)cc1	Marburg entry inh inconclusive
CC(C)c1ccc(OCC(=O)Nc2ccc(OC(F)(F)F)cc2)cc1	none
CC(C)C(=O)N(Nc1nc2ccccc2s1)C(=O)C(C)C	Marburg entry inh inconclusive
N/C(=N\OC(=O)c1ccc(=O)n(Cc2ccccc2)c1)c1ccccn1	Cycloheximide cs 30.3, Shiga inhibitor 63.5, Marburg entry inh inconclusive, Lassa entry inh inconclusive
c1cn2c(Nc3ccc4c(c3)OCCO4)c(-c3ccc(N4CCOCC4)cc3)nc2cn1	Cycloheximide cs 24.0, Shiga inhibitor 52.7 (no result: Marburg entry inh, Lassa entry inh)
COc1ccc(C(=O)NC(C)CCc2ccccc2)c(O)c1 (stereo unspecified)	Cycloheximide cs 30.3, Shiga inhibitor 67.9, Marburg entry inh inconclusive, Lassa entry inh inconclusive
Cc1cc(C)cc(C(=O)n2nc(C)c(S(=O)(=O)N3CCCCCC3)c2C)c1	none (no result: Cycloheximide cs, Shiga inhibitor, Marburg entry inh)
O=C(CSc1ncn[nH]1)Nc1ccc2c(c1)CCC2	Cycloheximide cs 20
COc1cccc(C(=O)Nc2ccc(C(=O)c3ccncc3)cc2)c1	Cycloheximide cs 17.2, Lassa entry inh inconclusive
N#C/C(=C\c1ccncc1)C(N)=O	none
O=C(Nc1cc(S(=O)(=O)N2CCCCC2)ccc1Cl)c1ccccc1NS(=O)(=O)c1ccc(F)cc1	Marburg entry inh inconclusive, Lassa entry inh 3.5µM
CCOC(=O)C1CCN(C(=O)c2cc3c(s2)-c2ccccc2OC3)CC1	Cycloheximide cs 21, Shiga inhibitor 40 (no result: Marburg entry inh, Lassa entry inh)
CC1=C(C(=O)OC2CCCCCCC2)C(c2ccc(O)cc2)NC(=O)N1 (stereo unspecified)	Lassa entry inh 2.6µM

Screening data (PubChem BioAssay)
